Reference: the supplement of paper PMC13380429

Assays:
[1] = tested on: Vero E6 infected with SARS-CoV-2; assay: morphology score (similarity to uninfected cells); higher = more like uninfected cells; details: 24 h
[2] = tested on: Vero E6 infected with SARS-CoV-2; assay: SARS-CoV-2 infection rate relative to infected DMSO; higher = more infection, active = 60 or less; details: 24 h

| Structure (SMILES) | morphology score [1] | SARS-CoV-2 infection rate [2] |
| --- | --- | --- |
| CO/N=C1\CN(c2nc3c(cc2F)c(=O)c(C(=O)O)cn3C2CC2)CC1CN (stereo not given) [gemifloxacin] (10 µM) | 0.163 | 91.5% (inactive) |
| CC[C@H]1[C@@H]2C[C@H]3[C@@H]4N(C)c5ccccc5[C@]45C[C@@H]([C@@H]2[C@H]5O)N3[C@@H]1O [ajmaline] (10 µM) | -0.0982 | 106% (inactive) |
| CC(C)NC[C@@H](O)COc1ccc(CC(N)=O)cc1 (racemic) [atenolol-(+/-)] (10 µM) | 0.0556 | 108% (inactive) |
| O=c1[nH]c(=O)n([C@H]2C[C@H](O)[C@@H](CO)O2)cc1C(F)(F)F [trifluridine] (0.833333 µM) | 0.175 | 101% (inactive) |
| CCS(=O)(=O)c1ccc2oc(-c3ccc4ccccc4c3)nc2c1 [ezutromid] (10 µM) | 0.174 | 98.5% (inactive) |
